Data published in PubChem BioAssay (EPA / NIEHS).
Inconclusive results are not listed. Calls of active or inactive are those of the source. How the source made its calls: active means hit-call score of the fitted dose curve at least 0.9, where 1 is the maximum; inconclusive means response in the unintended direction; inactive means score below 0.9.

The compounds below were run against Cellular tumor antigen p53 (Homo sapiens) (UniProt P04637) (assay: TOX21_p53_BLA_p4_ratio: Tox21 HCT-116 p53 Agonism Beta-lactamase Assay, Ratio, Phase 4 (AID 2283601)).
Cellular tumor antigen p53 (Homo sapiens), sequence (P04637 whole entry, looked up): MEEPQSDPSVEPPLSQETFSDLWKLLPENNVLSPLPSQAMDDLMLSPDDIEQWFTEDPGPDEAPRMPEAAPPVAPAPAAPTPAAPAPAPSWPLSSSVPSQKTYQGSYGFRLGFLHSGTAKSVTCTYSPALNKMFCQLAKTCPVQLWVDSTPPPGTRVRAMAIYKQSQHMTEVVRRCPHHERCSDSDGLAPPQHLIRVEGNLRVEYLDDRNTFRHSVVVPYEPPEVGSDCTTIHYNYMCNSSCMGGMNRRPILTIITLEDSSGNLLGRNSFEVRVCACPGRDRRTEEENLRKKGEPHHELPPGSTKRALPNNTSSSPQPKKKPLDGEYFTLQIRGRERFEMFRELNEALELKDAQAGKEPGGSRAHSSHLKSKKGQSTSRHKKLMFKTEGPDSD
Procedure, shortened: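 HCT-116 p53 beta-lactamase reporter cells (4000/well) preincubated 5 h, then compound (217-fold dilution of DMSO stock) for 16 h at 37C. CCF4-AM substrate added 2 h at room temperature; 460/530 nm emission ratio fitted upward versus DMSO.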

Q: Which outcome does the source give for `CC(C)(C)C(=O)NCCCC(=O)O` here?
A: inactive

Q: How did the outcome turn out when `O=C1NC(=O)c2cc([N+](=O)[O-])ccc21` was run?
A: inactive

Q: `CCN(CC)CCNC(=O)COc1ccc(OC)cc1` was tested. Which outcome did it give?
A: inactive

Q: `C[N+]1(C)[C@@H]2CC(OC(=O)[C@H](CO)c3ccccc3)C[C@H]1[C@@H]1O[C@@H]12` (stereo partly drawn) was tested. Which outcome did it give?
A: inactive

Q: How did the outcome turn out when `CC(C)OC(=O)C(C(=O)OC(C)C)=C1SC=CS1` was run?
A: inactive

Q: For `CCCCCC(C)N` (stereo not drawn), which outcome is on record?
A: inactive

Q: With `O=C(CN1CCNCC1)NC1CCCCC1` as the compound, how does the outcome read?
A: inactive

Q: How did the outcome turn out when `Nc1nc2c(ncn2COC(CO)CO)c(=O)[nH]1` was run?
A: inactive

Q: For `O=C[O][Al]([O]C=O)[O]C=O`, which outcome is on record?
A: inactive

Q: How did the outcome turn out when `O=C1c2ccccc2C(=O)c2c1ccc(O)c2O` was run?
A: inactive

Q: `NC(=O)Nc1nc2ccccc2[nH]1` was tested. Which outcome did it give?
A: inactive

Q: Which outcome does the source give for `C=CCOC(=O)CCCCCCCC` here?
A: inactive

Q: For `C=N[C@@H](C(=O)N[C@@H]1C(=O)N2[C@@H]1SC(C)(C)[C@@H]2C(=O)O)c1ccccc1`, which outcome is on record?
A: inactive
